# Records with an inconclusive call do not appear. Where a call stands in place of a potency, no number is given. Activity calls are given as the source filed them. The call rests on the fitted dose curve.
# Assay: Cytotoxicity counterscreen for inhibitors of SARS-CoV-2 cell entry (AID 1645845); further: nearly all actives have a fitted effect of over 50% in size
# Details: cell viability (SARS-CoV-2 entry assay cells); series mostly up to 57.1 µM
# Summary of the method: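 Expi293F/hACE2 cells seeded overnight; cpd pin-transferred in DMSO, 1 h preincubation, + media, 48 h 37 C 5% CO2; ATPLite 1step luminescence; normalized to cells and no cells.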
# Potency means the concentration at half of the fitted maximal effect.
row,SMILES,Potency
1,COc1cc(N2CCC(N3CCN(C)CC3)CC2)ccc1Nc1ncc(Cl)c(Nc2ccccc2S(=O)(=O)C(C)C)n1,31.6 µM (active)
2,O=C(O)[C@H](Cc1c[nH]c2ccccc12)N1C(=O)c2ccccc2C1=O,inactive
3,COc1cccc2c1CCCC2CCCN1CCN(C2CCCCC2)CC1 (configuration not stated),inactive
4,CC(C)C(=O)Nc1ncc(-c2cc(C(F)F)nn2-c2c(Cl)cccc2Cl)s1,inactive
5,CCN(CC)CCCCNc1nc2cc(Cl)c(Cl)cc2nc1-c1ccc(-c2cccs2)s1,inactive
6,CN(C)C1CCN(C(=O)c2ccc(NC(=O)Nc3nc(N4CCOCC4)nc(N4CCOCC4)n3)cc2)CC1,6.31 µM (active)
7,COc1cccc2cc(-c3nc(C4CCC(C(=O)O)CC4)n4ncnc(N)c34)[nH]c12 (configuration not stated),inactive
8,Cc1cc([C@@H](C)Nc2ccccc2C(=O)O)c2nc(N3CCOCC3)cc(=O)n2c1,inactive
9,NC(=O)c1ccc(-c2nc(-c3ccc4c(c3)OCCO4)c(-c3ccccn3)[nH]2)cc1,inactive
10,C[C@@H]1CN(CC(=O)Nc2ccc3c(c2)Cc2cccc(-c4cc(=O)cc(N5CCOCC5)o4)c2S3)C[C@H](C)O1,14.1 µM (active)
11,CCOc1ccn(-c2ccc(F)cc2)c(=O)c1C(=O)Nc1ccc(Oc2ccnc(N)c2Cl)c(F)c1,inactive
12,O=C(Nc1cc(C(F)(F)F)cc(C(F)(F)F)c1)c1cc(Cl)ccc1O,1.58 µM (active)
13,NC(=O)c1c(OCc2c(F)cc(Br)cc2F)nsc1NC(=O)NCCCCN1CCCC1,inactive
14,COc1nc(-c2ccc3c(c2)OCO3)n(-c2ccc(NC(=O)CSc3ccccc3)cc2)n1,inactive
15,c1ccc2c(-c3cnn4cc(-c5ccc(N6CCNCC6)cc5)cnc34)ccnc2c1,7.08 µM (active)
16,COc1cc(Oc2ccnc3cc(OC)c(OC)cc23)ccc1NC(=O)NC(C)c1nccs1 (configuration not stated),inactive
17,CCCS(=O)(=O)Nc1ccc(F)c(C(=O)c2c[nH]c3ncc(Cl)cc23)c1F,inactive
18,Cc1cnc(-c2cnc(NCCNc3ccc(C#N)cn3)nc2-c2ccc(Cl)cc2Cl)[nH]1,inactive
19,N#CC[C@H](C1CCCC1)n1cc(-c2ncnc3[nH]ccc23)cn1,inactive

row,SMILES,Potency
1,Oc1cccc(-c2nc(N3CCOCC3)c3oc4ncccc4c3n2)c1,inactive
2,O=C(NCCS(=O)(=O)c1ccc(C(F)(F)F)cn1)c1ccc(Cl)cc1,inactive
3,OCCC#Cc1nc(-c2ccc(F)cc2)c(-c2ccncc2)n1CCCc1ccccc1,inactive
4,CC(=O)NCCC(=O)N[C@@H](CCC(N)=O)C(=O)N[C@@H](CO)C(=O)N[C@@H](CCC(N)=O)C(=O)N[C@@H](CCC(N)=O)C(=O)N[C@H](C(=O)N[C@@H](Cc1ccccc1)C(=O)N[C@]1(C)CCCCCCC=CCCC[C@@](C)(C(=O)N[C@@H](CCC(N)=O)C(=O)N[C@@H](CC(N)=O)C(N)=O)NC(=O)[C@H](CC(C)C)NC(=O)[C@H](CC(C)C)NC(=O)[C@@H](CCCNC(=N)N)NC(=O)[C@H](Cc2c[nH]c3ccccc23)NC(=O)[C@H](CC(C)C)NC(=O)[C@H](CC(N)=O)NC1=O)[C@H](C)O,inactive
5,Cn1c(=O)c(F)c(Nc2ccc(I)cc2F)c2c(=O)n(C[C@@H](O)CO)cnc21,inactive
6,COc1ccc(OC)c(-c2nnc3ccc(-c4ccc(OC)c(O[C@@H]5CCOC5)c4)nn23)c1,inactive
7,O=C(Nc1cccnc1)N1CCC(Cc2cccc(Oc3ccc(C(F)(F)F)cn3)c2)CC1,20 µM (active)
8,C[C@@H](N)C1CCC(C(=O)Nc2ccncc2)CC1 (some centres not stated),inactive
9,COc1cc2ncn(-c3cc(OCc4ccccc4C(F)(F)F)c(C(N)=O)s3)c2cc1OC,2.51 µM (active)
10,C=CC(=O)Nc1cc2c(Nc3ccc(F)c(Cl)c3)ncnc2cc1C#CC(C)(C)N1CCN(C)CC1,25.1 µM (active)
11,CNC(=O)c1cc(Oc2ccc(NC(=O)Nc3cc(C(C)(C)C)nn3-c3ccc4ncccc4c3)c(F)c2)ccn1,inactive
12,CCCCc1ccc(NS(=O)(=O)c2ccc(C)c(C(=O)N3CCN(c4cccc(C)c4C)CC3)c2)cc1,inactive
13,COc1ccc(CCN2CCN(CCCc3ccccc3)CC2)cc1OC,inactive
14,CC(C)(O)C(=O)Nc1ccc([N+](=O)[O-])c(C(F)(F)F)c1,inactive
15,CCCCCCCCCCC(CO)CCCCCCCC (configuration not stated),inactive
16,Cc1cc2c(F)c(Oc3ncnn4cc(OC[C@@H](C)O)c(C)c34)ccc2[nH]1,inactive
17,CC(C)(N)C(=O)N[C@H](COCc1ccccc1)C(=O)N1CCC2(CC1)CN(S(C)(=O)=O)c1ccccc12,inactive
18,CC(C)(C)c1cc(NC(=O)Nc2ccc(-c3cn4c(n3)sc3cc(OCCN5CCOCC5)ccc34)cc2)no1,inactive
